Mcl-1 Bim block: disrupts Bim peptide binding to human Mcl-1 | inhibition, % at 10 µM | Bead-based flow cytometry, Bim peptide-Mcl-1 binding | AID 1009 | hit rate 0.1% among 190,000 | Q07820; in the data active = inhibition above about 40%;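 note: 0% = no compound tracer wells and 100% = peptide blocker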
Target sequence (Q07820 whole entry, looked up): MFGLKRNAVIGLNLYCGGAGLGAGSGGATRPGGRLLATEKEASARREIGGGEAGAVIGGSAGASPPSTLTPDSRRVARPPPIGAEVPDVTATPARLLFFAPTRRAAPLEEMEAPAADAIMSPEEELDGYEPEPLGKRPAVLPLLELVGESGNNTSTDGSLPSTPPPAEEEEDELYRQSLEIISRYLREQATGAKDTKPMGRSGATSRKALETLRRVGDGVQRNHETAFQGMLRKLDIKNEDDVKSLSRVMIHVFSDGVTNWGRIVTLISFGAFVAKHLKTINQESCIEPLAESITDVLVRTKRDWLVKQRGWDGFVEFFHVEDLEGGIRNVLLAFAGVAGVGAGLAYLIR
TNF death inh: inhibitors of TNF-alpha induced necroptosis in Jurkat FADD-/- cells | Jurkat FADD-/- TNF necroptosis rescue, ATP luminescence, 24 h; 0 = TNF only, 100 = no-TNF cells | activation (protection from cell death), % at 10 µM | hit rate 0.068% among 220,000 | AID 463075;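 active = activation, meaning protection from cell death, of at least 50% relative to plate controls; inactive = activation below 50%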;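 note: necroptosis triggered by 40 ng/mL TNF-alpha added together with compound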
Calpain2 inh: calpain II (pig) inhibition; inhibition, % at 16 µM; hit rate 0.37% among 220,000; purified calpain II, fluorogenic peptide substrate, 30 min;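 active = inhibition above about 50%, limit read from the data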
zVAD death inh: blocks zVAD induced death of L929 cells; hit rate 0.38% among 220,000; viability rescue, % at 10 µM; L929 zVAD necroptosis rescue, ATP luminescence, 24 h; with zVAD 60 µM;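 active = activation, scaled between plate controls, above about 75%, limit read from the data; inactive = activation under that limit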;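 note: 0% = zVAD with DMSO and 100% = DMSO alone without zVAD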
Mcl1-Bid inh: Mcl-1/Bid interaction inhibition | Q07820 | TR-FRET Mcl-1/Bid-Dy647 peptide binding, 1536-well | inhibition, % at 21.7 µM | hit rate 0.97% among 220,000 | AID 1021;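 active = compounds that cut the binding signal by more than half at the single screening dose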;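 note: His-tagged Mcl-1 with europium anti-His antibody binding Bid BH3 peptide; 0% = Mcl-1 plus peptide wells and 100% = peptide-only wells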
Mcl1-Noxa inh: Mcl-1/Noxa interaction inhibition; TR-FRET Mcl-1/Noxa peptide binding, 2 h; inhibition, % at 21.7 µM; hit rate 1.5% among 220,000; AID 1022;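 active = compounds that cut the protein-peptide binding signal by more than 50% relative to plate controls in a single-dose test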;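 note: His-tagged Mcl-1 with rhodamine Noxa BH3 peptide and terbium anti-His antibody; 0% = Mcl-1 plus Noxa peptide wells and 100% = peptide-only wells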
* hit, by the source's call; x = no result given. Only some compounds are listed: those with a hit (about 2.8% of all), similar ones and a draw of the others.

SMILES | Mcl-1 Bim block | TNF death inh | Calpain2 inh | zVAD death inh | Mcl1-Bid inh | Mcl1-Noxa inh
COC(=O)[C@@H](NC(=O)NCc1ccccc1Cl)C(C)C | -1 | 0 | -9 | 0 | -32 | -6
CCOC(=O)CSc1ccc(-c2nc3ccccc3[nH]2)cn1 | 0 | 0 | -27 | 0 | -13 | 51*
COc1cccc2c1nc(C)c1cc(C)oc12 | -2 | -3 | -88 | 0 | 99* | -43
Cc1ccc(NC(=O)CN(C)C(=O)CCCN2C(=O)c3ccccc3C2=O)cc1 | -7 | -6 | 60* | 0 | -23 | 10
CCc1ccccc1NS(=O)(=O)c1ccc2[nH]cc(C(=O)NC3CCCC3)c(=O)c2c1 | -2 | 2 | -14 | x | 66* | 72*
Cc1ncc(CO)c(/C=N/NC(=O)c2cc(O)c(O)c(O)c2)c1O | 4 | 0 | -98 | 1 | -66 | 67*
O=C1c2ccccc2C(=O)N1CCCC(=O)N1CCCc2ccccc21 | -1 | 0 | 57* | 0 | -1 | -1
Nc1cc(C(=O)OCC(=O)NCc2ccc(F)cc2)ccc1Cl | -3 | 1 | -32 | 0 | -25 | 12
CCOC(=O)C1CCN(C(=S)Nc2ccc(CC)cc2)CC1 | 0 | 0 | -23 | 1 | -54 | 0
COc1ccccc1NS(=O)(=O)c1cccc(C(=O)N/N=C2\CC(=O)CC(C)(C)C2)c1 | 4 | 2 | -19 | 0 | -34 | 10
COc1ccc(CCn2c(=N)c(C(=O)NCc3ccco3)cc3c(=O)n4ccccc4nc32)cc1 | 2 | -5 | -21 | -1 | 0 | 68*
COc1cc(OC)cc(C(=O)Nc2cccc(C(C)=O)c2)c1 | 0 | -4 | 30 | 0 | -16 | 14
CCOC(=O)c1cnc(SC)nc1Sc1ccccc1 | -6 | 0 | 6 | 1 | -23 | -7
CC(C)n1c(=S)[nH]c2scc(-c3cccs3)c2c1=O | x | -13 | 59* | 0 | -17 | 73*
COc1ccc2oc(=O)c(-c3nnc(NCc4ccco4)s3)cc2c1 | -1 | -5 | -287 | 0 | 65* | 50
COc1ccc(CCNC(=O)c2cccnc2SC)cc1 | -2 | 1 | 16 | 0 | 2 | 18
O=S(=O)(c1ccc(Cl)cc1)n1nnc2ccccc21 | 33 | -1 | 5 | 0 | -2 | 14
Nc1nnc(CSCc2ccc(Cl)cc2)s1 | -3 | 4 | 24 | x | 6 | 7
COc1cc(/C=C/C(=O)OCC(=O)Nc2ccc([N+](=O)[O-])cc2)ccc1O | x | -7 | -17 | 2 | -24 | 26
Cc1ccc(NC(=O)CN2CCc3ccccc3C2)cc1S(=O)(=O)N(C)C | -3 | 1 | 6 | 3 | 11 | 19
Cc1ccc2nc(-c3ccc(NC(=O)COC(=O)c4ccc([N+](=O)[O-])o4)cc3)sc2c1 | 0 | 0 | -101 | 1 | 62* | 71*
O=C(Cc1cccs1)Nc1nnc(CCc2ccccc2)s1 | 2 | 1 | 1 | 0 | 0 | 10
CCN(CC)c1ccc(/C=N/NC(=O)Nc2nonc2N)cc1 | -4 | 2 | -19 | 2 | -68 | 18
CCC(C)NCCCOc1c(C)cc(C)cc1Br (centres undefined) | 0 | 7 | 15 | 0 | 26 | 119*
O=C(CN1C(=O)S/C(=C\c2ccccc2)C1=O)NNC(=O)c1ccccc1O | -5 | 2 | -4 | 0 | 6 | 14
SMILES | Mcl-1 Bim block | TNF death inh | Calpain2 inh | zVAD death inh | Mcl1-Bid inh | Mcl1-Noxa inh
CCn1c(C)nc2cc(C(N)=O)ccc21 | x | 2 | 4 | 0 | -12 | 9
CCCCCn1c(CCCNC(=O)CC)nc2ccccc21 | 0 | 1 | -15 | 0 | -26 | 24
CC1(C)CC(=O)C(C(C#Cc2ccccc2)C2=C(O)CC(C)(C)CC2=O)=C(O)C1 | -5 | 0 | 4 | 0 | 8 | 57*
COc1ccc(NC(=O)c2[nH]ncc2[N+](=O)[O-])cc1 | 1 | 1 | -19 | 2 | 80* | 5
CC(=O)Nc1ccc(NC(=O)Cc2ccc(S(=O)(=O)N3CCCCC3)s2)cc1 | -2 | -1 | 77* | x | -7 | 38
COc1ccc(NC(=O)/C(Cl)=C(/Cl)S(=O)Cc2ccc(Cl)cc2)cn1 (centres undefined) | -9 | -14 | -14 | 14 | 36 | 53*
CC(C)Cn1c(N)c(C(=O)COC(=O)c2ccc3c(c2)OCCO3)c(=O)n(C)c1=O | -4 | -3 | -23 | 0 | -20 | x
Cc1cc(C)nc(NS(=O)(=O)c2ccc(NC(=O)CN3C(=O)S/C(=C\c4ccccc4)C3=O)cc2)n1 | -2 | 2 | -75 | 0 | -2 | 34
Cc1ccc2nc(/C(C#N)=C\c3ccc([N+](=O)[O-])o3)[nH]c2c1 | 0 | -9 | -50 | 41 | 52* | 66*
CCOC(=O)CN1N=C(/C=C/c2ccccc2)CCC1=O | x | 1 | x | 0 | x | x
Cc1ccc2c(c1C)NC(C(=O)O)C1CC=CC21 (centres undefined) | 1 | x | -58 | x | 96* | 99*
COc1ccc(CC(=O)NC(C)c2nnc(SCC(=O)Nc3cc(C)ccc3OC)n2C)cc1 (centres undefined) | 1 | 0 | -3 | 0 | -32 | 15
CCCOc1ccc(/C=N/Nc2ccccn2)cc1OC | 0 | 10 | 1 | 60 | -17 | 17
COc1ccc(N2CCC(CNC(=S)Nc3cccc(OC)c3)C2)cc1 (centres undefined) | 3 | -5 | 27 | 0 | -58 | 75*
CCN(CC)S(=O)(=O)c1ccc(C(=O)NNc2nc(-c3ccccc3)c3cc(Br)ccc3n2)cc1 | 0 | 2 | -61 | 0 | -36 | -17
COc1ccc(N2CCC(CNC(=O)Nc3cccc(OC)c3)C2)cc1 (centres undefined) | -1 | 0 | -19 | 1 | -100 | 89*
CCN(CC)C(=O)CSC1=C(C#N)C(c2cccs2)C=C(C)N1 (centres undefined) | -1 | 0 | -28 | 0 | -28 | 12
COCc1cc(CN2CCCC(CNC(=O)c3ccc(F)cc3)C2)ccc1OC (centres undefined) | 40* | 1 | -2 | 0 | -29 | -3
O=C(c1c(F)c(F)c(F)c(F)c1F)N1CCN(c2cccc(C(F)(F)F)c2)CC1 | -10 | 0 | -17 | 0 | 3 | -23

From PubChem BioAssay
